Compounds with a hit are over-represented: about 0.89% of the library has one in this group of screens.
CtBP-E1A blk: CtBP/E1A binding inhibition. AlphaScreen GST-E1A/His-CtBP binding, 1536-well; active compounds read low. activity change, % (no concentration beside the values). hit rate 0.49% among 340,000; in the data active = activity change below about -65%; inconclusive = mostly about -30% to -63%; note: % is set by controls: 0 for no effect and ±100 for the full control effect
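Homogeneous bead-based format: GST-tagged E1A captured on glutathione donor beads, His-tagged CtBP on nickel acceptor beads; compounds precede bead addition by 2 h at 37 °C.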
MBNL1 CUG block: MBNL1-poly(CUG) RNA binding inhibition; Potency, µM (series often up to 57.5 µM), for the others: at the highest dose activity change, negative = inhibition, actives largely listed as inhibitors; TR-FRET MBNL1-His/biotin-(CUG)12 binding, 665/545 ratio; Q9NR56; hit rate 0.036% among 280,000; active = well fitted inhibition curve with a large enough effect in the signal ratio, with a control signal flat, not every such curve was filed as active; inconclusive = small, poorly fitted or top-dose-only effect, or effect the other way, or a change in a side signal; inactive = no such curve, though single readings can be large or run the other way; the % refers to the signal ratio; note: potency is the fitted concentration of half-maximal effect; % is set by controls: 0 for no effect and ±100 for the full control effect
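His-tagged MBNL1 binding to biotinylated (CUG)12 RNA was measured by TR-FRET using terbium anti-His antibody (0.055 ng/ul final) and streptavidin-XL665 (5 nM final). Compounds were titrated 92 nM to 58 uM; 60 min at room temperature.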
Six1-Eya2 blk: Six1/Eya2 interaction inhibition. AID 651725. AlphaScreen GST-Six1/His-Eya2 binding, biochemical; active compounds read low. activity change, % (concentration not given with the values). Q15475+O00167. hit rate 0.56% among 360,000; in the data active = activity change below about -65%; inconclusive = mostly about -30% to -63%; note: % is set by controls: 0 for no effect and ±100 for the full control effect
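AlphaScreen luminescence read after one hour at 37 °C in darkness. Pin-transferred compounds met GST-Six1 and His-Eya2 protein (5X stock 250 nM/500 nM) plus glutathione donor and Ni-chelate acceptor beads (5X, 50 ug/mL).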
CBFb-RUNX1 inh: inhibitors of human CBF-beta and RUNX1 interaction. AlphaScreen CBFb-His/RUNX1-biotin binding, biochemical. Potency, µM (titrated, usually from 59.8 µM), for inactives: at the top dose activity, negative = inhibition, actives largely listed as inhibitors. 230,000 tested, under 10 active; note: % of control where 0% means no effect
Target sequence (Q01196 whole entry, looked up): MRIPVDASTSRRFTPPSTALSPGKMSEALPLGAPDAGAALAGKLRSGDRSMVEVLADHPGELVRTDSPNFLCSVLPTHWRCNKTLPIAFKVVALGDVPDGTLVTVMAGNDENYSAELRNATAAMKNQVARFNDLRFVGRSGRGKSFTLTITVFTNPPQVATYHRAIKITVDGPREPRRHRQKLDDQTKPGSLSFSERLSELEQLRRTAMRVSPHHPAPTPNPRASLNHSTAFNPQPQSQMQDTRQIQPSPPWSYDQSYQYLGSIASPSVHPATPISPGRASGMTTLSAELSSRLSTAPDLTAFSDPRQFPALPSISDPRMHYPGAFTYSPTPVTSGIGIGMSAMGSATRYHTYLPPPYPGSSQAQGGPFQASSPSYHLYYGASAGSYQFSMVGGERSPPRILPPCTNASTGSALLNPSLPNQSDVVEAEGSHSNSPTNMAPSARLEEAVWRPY
Target sequence (Q13951 whole entry, looked up): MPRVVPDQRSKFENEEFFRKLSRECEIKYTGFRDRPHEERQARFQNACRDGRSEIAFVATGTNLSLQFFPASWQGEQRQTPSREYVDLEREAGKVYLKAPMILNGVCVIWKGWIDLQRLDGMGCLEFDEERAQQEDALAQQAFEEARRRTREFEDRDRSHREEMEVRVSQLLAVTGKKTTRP
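CBF-beta (His) and RUNX1 (biotin), 30 nM each; 20 min preassociation; + compound, 15 min; + beads 50 ng each (Ni, streptavidin), 90 min; RT; AlphaScreen read.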
L3MBTL1 block: blocks human L3MBTL1 | Potency, µM (doses to about 57.1 µM), for inactives: at the highest dose activity, negative = inhibition, most hits filed as inhibitors | hit rate 0.66% among 230,000 | AID 485360 | AlphaScreen L3MBTL1–H3K9me1 peptide binding | Q9Y468; note: potency is the fitted concentration of half-maximal effect; % is set by controls: 0 for no effect and ±100 for the full control effect; nearly all actives have a fitted effect of over 60% in size
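L3MBTL1 50 nM + b-AHA-H3(1-15)K9me1 75 nM, 30 min RT; compound added, 30 min RT; streptavidin donor/Ni-chelate acceptor beads 10 ug/mL each final, 30 min RT dark; AlphaScreen read.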
Eya2 phos inh: blocks the phosphatase activity of human Eya2. recombinant Eya2, OMFP fluorescence dephosphorylation (OMFP is methylfluorescein phosphate). Potency, µM (doses to about 76.9 µM), for the others: top-dose activity, negative = inhibition, most hits filed as inhibitors. hit rate 0.006% among 330,000. AID 488837; note: potency is the fitted concentration of half-maximal effect; % is set by controls: 0 for no effect and ±100 for the full control effect
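Eya2 protein (added as 0.2 uM solution) was preincubated with compound for 10 min at ambient temperature in 50 mM HEPES pH 7.5, 50 mM NaCl, 5 uM MgCl2, 0.05% BSA, 1 mM DTT. OMFP (added at 50 uM) then reacted 10 min; fluorescence read at 485/525 nm.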
MBNL1 TRFRET: blocks human MBNL1 binding to CUG repeat RNA, TR-FRET validation; shares compounds with MBNL1 CUG block; Potency, µM (top dose mostly 57.6 µM), for inactives: top-dose activity change, negative = inhibition, hits mostly inhibitors; hit rate 50% among 140; TR-FRET MBNL1-His / biotin-(CUG)12 binding, 60 min; AID 493199
MBNL1-CUG Alpha: confirmation of MBNL1-(CUG)12 RNA binding inhibitors, orthogonal format; hit rate 30% among 140; AlphaScreen MBNL1-His / biotin-(CUG)12 binding; Potency, µM (highest dose often 57.7 µM), for the others: at the highest dose activity, negative = inhibition, actives largely listed as inhibitors; shares compounds with MBNL1 CUG block; AID 493205
Menin-MLL HTRF: counter-screen for MBNL1-poly(CUG) RNA binding inhibitors; Potency, µM (doses to about 57.6 µM), for inactives: at the top dose activity, negative = inhibition, most hits filed as inhibitors; AID 651843; shares compounds with MBNL1 CUG block; hit rate 20% among 120; His-Menin/biotin-MLL peptide TR-FRET counterscreen
Numbers without * were called inactive; ? = inconclusive; . = not tested or not shown; ! = not confirmed by another sample; [ ] = dose if it differs, or a comment. Unless noted, calls come from the whole dose curve; as a rule, active = well fitted curve in the direction sought with a large enough effect; inconclusive = small, poorly fitted or top-dose-only effect, or another doubt; inactive = no such curve, though single readings can be large; an effect the other way counts as inactive or inconclusive.

SMILES | CtBP-E1A blk | MBNL1 CUG block | Six1-Eya2 blk | CBFb-RUNX1 inh | L3MBTL1 block | Eya2 phos inh | others
O=C1C(SCCO)=C(SCCO)C(=O)c2ccccc21 | ? | ? | -2.7 | -2.0% | ? | 50.1µM*! | MBNL1 TRFRET=5.01µM*;MBNL1-CUG Alpha=10µM*
O=C(N/N=C/c1cc(Br)cc(Br)c1O)c1cccc(S(=O)(=O)N2CCOCC2)c1 | -93.6* | -3.8% | -69.6* | 9.7% | . | 4.3%
CCC(C)c1c(N)n(S(=O)(=O)c2ccc(C)cc2)oc1=O (stereo not drawn) | ? | . | -76.8* | . | . | .
O=C(NCCc1ccccc1)C(=S)N1CCCCC1 | -0.4 | -8.1% | 6.3 | -1.9% | 2.7% | 2.0%
O=C(N/N=C/C(Br)=C\c1ccccc1)c1n[nH]c2c1CCC2 | -87.4* | 27.3% | -20.7 | -2.1% | . | -8.2%
COC(=O)NCc1cc2cc(Cl)ccc2[nH]1 | -2.9 | 39.8µM* | 2.1 | 8.8% | 16.2% | -0.9% | MBNL1 TRFRET=-12.5%;MBNL1-CUG Alpha=-16.3%;Menin-MLL HTRF=1.0%
Cc1nnsc1C(=O)N/N=C/c1ccccc1 | -2.3 | -15.9% | 7.5 | 9.8% | -9.1% | 1.2%
O=C1c2ccccc2C(=O)C12OC2c1cccc2ccccc12 (stereo not drawn) | -25.1 | 25.1µM* | 40.0 | 5.1% | 14.1µM* | -1.7% | MBNL1 TRFRET=-22.4%;MBNL1-CUG Alpha=?;Menin-MLL HTRF=7.3%
CC(=O)C1CCC2C3CC=C4CC(SC(=N)N)CCC4(C)C3CCC12C (stereo not drawn) | 0.0 | . | 6.3 | . | . | .
O=C(CN1CCN(C(=O)C2CCN(C(=O)/C=C/c3ccccc3)CC2)CC1)Nc1ccc(F)cc1 | -3.1 | . | 7.6 | . | . | .
COc1ccc(CCNC(=O)c2cc(C3CC3)nc3c2cnn3C(C)C)cc1 | 1.1 | . | -4.7 | . | 43.3% | -5.4%
COc1cc2c(C#N)c(N3CCCCC3)nc(N)c2c(N)n1 | -7.9 | 5.2% | -14.6 | 4.6% | -3.5% | 9.3% | MBNL1 TRFRET=9.1%;MBNL1-CUG Alpha=12.9%;Menin-MLL HTRF=1.7%
CN(C)CCn1nnnc1SCC1=C(C(=O)O)N2C(=O)[C@@H](NC(=O)Cc3csc(N)n3)[C@@H]2SC1 | . | . | . | -1.8%[21.7 µM] | . | .
Cc1oc2c(O)c(O)ccc2c(=O)c1-c1cnn(-c2ccccc2)c1 | ? | -7.0% | ? | -15.6% | -16.7% | -1.0%
O=C(/C=C/c1ccc([N+](=O)[O-])cc1)OCC(=O)N1CCCC1 | -68.4* | . | 1.2 | . | 8.4% | 5.0%
O=c1[nH]c(Nc2ccc(F)cc2)cc2ccccc12 | ? | . | 3.8 | -26.1% | . | ? | MBNL1 TRFRET=32.6µM*;MBNL1-CUG Alpha=13µM*;Menin-MLL HTRF=2.0%
Cc1ccc(C2(CCNCc3ccc(N(C)C)cc3)CCOC(C(C)C)C2)cc1 (stereo not drawn) | ? | -5.9% | ? | -17.7% | ? | -14.7%
CN1C(=O)S/C(=C/c2cccn2-c2cccc(C(=O)O)c2)C1=O | -11.6 | ? | -4.1 | -22.8% | ? | 3.9%
CC(NC(=O)CCC(=O)Nc1ccccc1O)c1ccccc1 (stereo not drawn) | 1.8 | . | -2.3 | . | . | .
CCCCCCn1nc(C(=O)N(CCOC)c2c(N)n(CCCC)c(=O)[nH]c2=O)c2ccccc2c1=O | 9.0 | . | -3.0 | . | 3.3% | -20.4%
